Most compounds without a hit are left out; they make up all but 32% or so of the library.
CYP2C9 activ – CYP2C9 (human) activation | AID 1024 | recombinant CYP2C9, luciferin-H conversion, luminescence; stronger effect = higher value; factor 1 = untreated enzyme, 0 = blocked | P11712 | activation factor at 5 µM | 1.4% of 96,000 active;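 active = activation factor of 2 or more for CYP2C9 at a 5 µM dose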
Target sequence (P11712 whole entry, looked up): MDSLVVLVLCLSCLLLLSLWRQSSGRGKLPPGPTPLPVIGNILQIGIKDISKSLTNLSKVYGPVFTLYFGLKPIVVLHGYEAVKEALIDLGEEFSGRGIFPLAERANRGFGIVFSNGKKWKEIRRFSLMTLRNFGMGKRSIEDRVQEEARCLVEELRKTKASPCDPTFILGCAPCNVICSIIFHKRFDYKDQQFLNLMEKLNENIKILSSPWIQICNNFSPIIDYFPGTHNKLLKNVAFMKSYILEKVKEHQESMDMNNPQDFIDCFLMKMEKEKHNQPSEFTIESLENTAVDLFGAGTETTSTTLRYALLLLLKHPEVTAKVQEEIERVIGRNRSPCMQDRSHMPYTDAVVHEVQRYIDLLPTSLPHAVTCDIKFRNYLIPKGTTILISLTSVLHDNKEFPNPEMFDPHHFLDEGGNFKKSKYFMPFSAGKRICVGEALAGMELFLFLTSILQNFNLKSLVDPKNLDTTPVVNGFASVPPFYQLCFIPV
PostGolgi ctrl – yeast control strain growth, post-Golgi counter-screen. inhibition, % at 10 µM. efflux-deficient yeast background strain, growth absorbance A615, 16 h. 5% of 98,000 active
PostGolgi yeast – growth inhibition of a yeast mutant, post-Golgi transport screen; post-Golgi transport phenotypic cell assay; inhibition, % at 10 µM; 0.9% of 98,000 active;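 also: yeast cells grown in 1536-well plates; yeast grown about 18 h at 30C before absorbance read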
CYP2C19 act – increases human CYP2C19 enzyme activity; activation factor at 5 µM; 96,000 tested, under 10 active; P33261; AID 1025; recombinant CYP2C19, luciferin-H EGE luminescence; stronger effect = higher value; 0 = fully inhibited enzyme, 1 = untreated enzyme;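 active = activation factor of at least 2 at 5 µM in the primary screen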
CYP2C19 inhib – blocks human cytochrome P450 2C19; P33261; CYP2C19 Supersomes, luciferin-H EGE luminescence, 30 min; inhibition, % at 5 µM; 21% of 96,000 active;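 active = CYP2C19 inhibition above a set limit at 5 µM in the primary screen, cut at about 50% in these data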
CYP2C9 inhib – human CYP2C9 inhibition | AID 777 | CYP2C9 Supersomes, luciferin-H conversion, luminescence | 20% of 96,000 active | inhibition, % at 5 µM | P11712;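 active = blocking of liver enzyme CYP2C9 beyond about 50% at 5 µM, limit read from the data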
Each line names hits and unclear results; the compound was inactive in the other large screens. Rule as the data show it, unless noted: active = inhibition above about 30%; inactive = the rest.

CS(=O)(=O)N1CCN(c2ccc(NC(=O)CSc3ccc(Cl)cc3)cc2)CC1	none
COC(=O)COc1ccc(S(=O)(=O)Nc2ccc3c(c2)OCO3)cc1Cl	CYP2C19 inhib 97.6, CYP2C9 inhib 69.6
COc1ccc(NC(=O)CSc2nnc(C3CC3)n2N)cc1	none
CN(C)c1cccc(C(=O)Nc2cccc(F)c2)c1	none
Cc1cc(C)n(C2CCCCC2OC(=O)c2ccccc2F)n1 (stereo not given)	none
O=C(Nc1nc(-c2cc3ccccc3oc2=O)cs1)c1ccco1	none
O=c1c2ccccc2nc(SCc2cc(F)cc3c2OCOC3)n1Cc1ccco1	none
CCN(CC)CCCNC(=O)Cn1nc(-c2ccccc2)ccc1=O	none
Cc1nc(NCc2ccccn2)c2ccccc2n1	none
C=CCNc1sc(C(=O)c2ccc(Br)s2)c(N)c1C#N	CYP2C9 inhib 63.1
Cc1nc(SCC(=O)c2cccc([N+](=O)[O-])c2)n[nH]1	none
Cc1cc(C)n(C(=O)c2ccc(S(=O)(=O)N3CCOCC3)cc2)n1	CYP2C9 inhib 53
CCCOC(=O)CSC1=C(C#N)C(c2ccccc2OC)C(C#N)C(=O)N1 (stereo not given)	none
C=CC[n+]1c(-c2ccc(OC)c(OC)c2)csc1NNC(=O)Nc1ccccc1	none
CN(C)S(=O)(=O)N1CCN(c2cccc(Cl)c2)CC1	none
N#Cc1cc2ccccc2nc1SCC(=O)Nc1ccc(S(=O)(=O)N2CCCC2)cc1	CYP2C9 inhib 90
CCn1c(-c2ccco2)n[nH]c1=S	none
C=CCn1c(SCC(=O)N2CCc3ccccc3C2)nc2sc(C)cc2c1=O	PostGolgi ctrl 49.9, CYP2C19 inhib 63.1, CYP2C9 inhib 96.0
CSc1ccccc1NC(=O)CN(c1ccccc1)S(=O)(=O)N(C)C	none
Cc1ccc(C)c2[nH]c(=O)c(CN(CC3CCCO3)C(=O)NC3CCCCC3)cc12 (stereo not given)	CYP2C9 inhib 72
Cn1c(=O)[nH]c(=O)c2c1nc(N1CCCCCC1)n2CCSc1nc2ccccc2[nH]1	none
Cc1nc2ccc(NC(=O)c3ccc(Cl)c(NC(=O)c4cccs4)c3)cc2s1	CYP2C9 inhib 54
CC1CCCCN1C(=O)Nc1cccc(Cl)c1 (stereo not given)	CYP2C19 inhib 70.0
CC1=CCC2C(=O)N(C(C)c3ccccc3)C(=O)C2C1 (stereo not given)	CYP2C19 inhib 94
Cc1ccc(S(=O)(=O)N2CCN(C(=O)COC(=O)c3cc(C)oc3C)CC2)cc1	none
O=C(CCS(=O)(=O)c1ccc(Cl)cc1)N1CCN(c2ccccc2F)CC1	none
COCCCn1c2nc3ccccc3nc2c2c(=O)n(Cc3ccc(Cl)cc3)cnc21	CYP2C19 inhib 96
CCCC(=O)Nc1cccc(NC(=O)c2ccc3c(c2)OCCO3)c1	CYP2C19 inhib 59
Cc1ccc(-c2nnc3sc(CCc4ccccc4)nn23)cc1	PostGolgi ctrl 30, CYP2C19 inhib 65, CYP2C9 inhib 76
CCOCCCN(C(=O)c1ccco1)C(C(=O)NC1CCCC1)c1cccc(OC)c1OC (stereo not given)	none
O=C(Nc1ccc(Oc2ccc(Cl)cc2)cc1)c1ncn[nH]1	CYP2C19 inhib 54
COc1cc(/C=N/NC(=O)c2sc(N)c(C#N)c2C)cc(Br)c1O	none
O=C(COC(=O)c1ccccn1)NCc1ccccc1	CYP2C19 inhib 69
COc1ccc(S(=O)(=O)NCC(c2cccnc2)N2CCN(c3ccc(F)cc3)CC2)cc1C (stereo not given)	none (no result: CYP2C9 activ, CYP2C19 act, CYP2C19 inhib, CYP2C9 inhib)
C=CCN(CC=C)S(=O)(=O)c1ccc2nsnc2c1	none
Cc1ccc(NC(=O)CSc2nnc(CNC(=O)c3c(F)cccc3Cl)o2)cc1	CYP2C9 inhib 73
COc1ccc(-c2cc(=O)oc3cc(OCc4nn[nH]n4)ccc23)cc1	CYP2C9 inhib 76
CCCC(=O)NC(=S)Nc1ccccc1C(=O)OC	CYP2C19 inhib 59
CCOC(=O)N1CCC(n2c(SCC(=O)N3CCC(C)CC3)nc3ccccc3c2=O)CC1	CYP2C19 inhib 57.4, CYP2C9 inhib 59.9
CN1CCN(c2cc(-c3ccccc3)nc3cc(-c4ccc(F)cc4)nn23)CC1	PostGolgi ctrl 73
CCc1nc(NCc2ccc3c(c2)OCO3)c2oc3ccccc3c2n1	PostGolgi ctrl 55, CYP2C19 inhib 52, CYP2C9 inhib 92
Cc1cnc(C(=O)OCC(=O)N2CCc3ccccc3C2)cn1	none
CCOc1cccc(C(=O)Nc2ccccc2OC(F)F)c1	CYP2C19 inhib 56.4
O=C1CC(NCc2ccncc2)C(=O)N1c1ccccc1 (stereo not given)	CYP2C19 inhib 93.5, CYP2C9 inhib 90.9
CCOC(=O)N1CCN(c2ccc3nnnn3n2)CC1	CYP2C19 inhib 56
COc1cccc(-c2cc(C(=O)NCCc3ccccc3)no2)c1	none
CCN(CC)S(=O)(=O)c1cccc(NC(=O)COC(=O)c2cc(C)oc2C)c1	CYP2C19 inhib 64.1, CYP2C9 inhib 96.5
O=c1[nH]cnc2scc(C3COc4ccccc4O3)c12 (stereo not given)	CYP2C19 inhib 87.8, CYP2C9 inhib 80.2
CCOc1ccc(N(CC)S(=O)(=O)c2ccc3c(c2)n(C)c(=O)c(=O)n3C)cc1	none
O=C(CSc1nnc(-c2ccco2)c(-c2ccco2)n1)Nc1ccccc1	CYP2C9 inhib 73
CC(C)C(NC(=O)c1cccs1)C(=O)NC1=NCCS1 (stereo not given)	CYP2C19 inhib 54
C=CCC(C#Cc1ccc(C)cc1)N(CC)CC (stereo not given)	none
Cc1[nH]n(-c2ccccc2)c(=O)c1-c1cccc(Cl)c1	CYP2C9 inhib 71
Cc1noc(C)c1S(=O)(=O)Nc1ccc(C(=O)N2CCCCC2)cc1	CYP2C9 inhib 52
COC(=O)c1ccccc1NC(=O)CN1CCN(C23CC4CC(CC(C4)C2)C3)CC1	CYP2C9 inhib 53
O=C(NCCCn1ccnc1)c1cc(S(=O)(=O)N2CCOCC2)c(Cl)cc1Cl	CYP2C19 inhib 72, CYP2C9 inhib 96
Cc1ccc(SCCNC(=O)C(C)C)cc1	none
Cn1cccc1CC(=O)N/N=C/c1cccc2ccccc12	none
COc1cccc(CNC(=O)CCS(=O)(=O)c2cccs2)c1	CYP2C19 inhib 52.9
COc1ccc(C)cc1S(=O)(=O)N(C)CC(=O)NC1CCCCC1	none
COc1ccc(OCCn2c(NC(=O)c3ccco3)nc3ccccc32)cc1	none
CC1CC(=O)N(CC(=O)Nc2ccc3c(c2)OCCO3)c2ccccc2S1 (stereo not given)	none
CCN(CC)C(=O)CSc1nnc(-c2ccc(S(=O)(=O)N3CCCC3)cc2)o1	none
CSc1ncc2c(n1)-c1cc(C)ccc1SC2	none
Cc1c(C(=O)NCc2cccnc2)oc2ccc(S(=O)(=O)N3CC(C)CC(C)C3)cc12 (stereo not given)	none
CCCc1[nH][nH]c(=O)c1C(c1ccccc1)C(C#N)C#N (stereo not given)	CYP2C19 inhib 58, CYP2C9 inhib 62
Cc1ccc(SCCC(=O)NCc2ccco2)cc1	CYP2C9 inhib 69
CC1(C)Cc2c(c(N3CCOCC3)nc3snc(NC(=O)c4ccccc4)c23)CO1	CYP2C9 inhib 88
